# According to PubChem BioAssay (NCI):
# About 83,000 compounds went through this panel and 20% of them were active in at least one assay; those are over-represented in the sample as a whole.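 Each cell line was grown in a 96-well plate and treated with one concentration of compound for 48 hours. Values below 10 were considered active.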 Unmarked numbers belong to inactive results. The source made the active and inactive calls.
# How the values were obtained:
# Assay in all cases: NCI-60 one-dose screen, 48 h (100 = growth as untreated, 0 = no growth, -100 = all killed)
# [1] = test system: NCI-H226 lung; settings: 10 µM unless noted
# [2] = test system: NCI-H322M lung; settings: 10 µM unless noted
# [3] = test system: HOP-62 NSCLC; settings: 10 µM unless noted
# [4] = test system: NCI-H460 lung; settings: 10 µM unless noted
# [5] = test system: HOP-92 NSCLC; settings: 10 µM
# [6] = test system: NCI-H522 lung; settings: 10 µM unless noted
# [7] = test system: 786-0 renal; settings: 10 µM unless noted
# [8] = test system: COLO 205 colon; settings: 10 µM unless noted
# [9] = test system: DU-145 prostate; settings: 10 µM unless noted
# [10] = test system: K-562 leukemia; settings: 10 µM unless noted
# [11] = test system: MALME-3M melanoma; settings: 10 µM unless noted
# [12] = test system: MDA-MB-231 breast; settings: 10 µM unless noted
# [13] = test system: RXF 393 renal; settings: 10 µM unless noted
# [14] = test system: SF-268 CNS; settings: 10 µM unless noted
# [15] = test system: SF-295 CNS; settings: 10 µM unless noted
# [16] = test system: SF-539 CNS; settings: 10 µM unless noted
# [17] = test system: UACC-257 melanoma; settings: 10 µM unless noted
# [18] = test system: M14 melanoma; settings: 10 µM unless noted
# [19] = test system: A549/ATCC NSCLC; settings: 10 µM unless noted
SMILES,growth [1],growth [2],growth [3],growth [4],growth [5],growth [6],growth [7],growth [8],growth [9],growth [10],growth [11],growth [12],growth [13],growth [14],growth [15],growth [16],growth [17],growth [18],growth [19]
Cc1ccc(-c2cc3nc(C(Cl)Cl)nc(C)n3n2)cc1,94.6%,101%,92.1%,95.1%,110%,104%,104%,115%,96.8%,112%,105%,87%,118%,106%,108%,97.8%,112%,106%,
CN1CCN(Cc2ccc(NC(=O)c3cncc(C#Cc4cnc5ccc(OCC6(C)COC6)nn45)c3)cc2C(F)(F)F)CC1,-62.4% (active),-81.2% (active),-69.4% (active),-77.5% (active),-70.6% (active),-28.3% (active),-55.4% (active),-58.5% (active),-85.3% (active),4.99% (active),-79.8% (active),-74.1% (active),,-62.2% (active),-97.1% (active),-88.6% (active),-70.6% (active),,-43.8% (active)
CS(=O)(=O)c1ccc(-c2nn(-c3ccccc3)cc2/C=N/NC(=O)c2nc(N)n[nH]2)cc1,101%,104%,103%,83%,103%,94.2%,96.8%,96.3%,90%,59.4%,90%,98.4%,117%,103%,103%,99.3%,98.3%,,97.3%
CC(=O)O[C@@H]1C(=O)N(c2cnccn2)[C@H]1c1ccccc1[N+](=O)[O-],39.3%,36.6%,41.5%,-5.1% (active),9.48% (active),-45.7% (active),14.7%,20.9%,2.33% (active),9.97% (active),51.8%,22.4%,62.9%,19.4%,23.9%,-32.5% (active),44.7%,-2.82% (active),14.4%
Oc1ccc(CSc2nnc(-c3ccc(Cl)cc3)n2-c2ccccc2)c2cccnc12,50.9%,41.6%,16.9%,2.03% (active),16.3%,36.4%,44.2%,88.9%,38.8%,22.1%,29.6%,58.5%,56.3%,30.7%,4.65% (active),22%,29.3%,,
CCOC(=O)C(=O)/C(=C\c1ccc(Cl)cc1)C(=O)N1C(=S)NC(=O)C1CC(C)C (stereo unspecified),92%,95.3%,95.6%,102%,86.8%,91.7%,103%,,85.2%,102%,99.8%,90.8%,,100%,99.9%,103%,105%,,104%
CS(=O)(=O)c1ccc(-n2cc(/C=N/O)c(-c3ccccc3)n2)cc1,77.1%,81.7%,89.5%,93.9%,87.9%,70.3%,79.1%,,83.9%,64.5%,97.2%,72.4%,78.6%,70.9%,87.3%,71.1%,90.1%,98.1%,77.2%
O=c1[nH]c(Sc2sc3ccc(Cl)cc3c2CBr)nc(=S)[nH]1,55.1%,39.7%,28.2%,21.5%,1.66% (active),13%,51%,108%,33.9%,12%,27.4%,35.9%,9.12% (active),48.9%,23%,32.1%,44.1%,27.6%,
